# Out of some 320,000 compounds screened, about 22,000 (6.9%) were called active. Roughly 27% stayed inconclusive and do not appear here. For the sample, actives were picked, then their nearest neighbours and some compounds at random. Unmarked numbers belong to inactive results. Calls follow the shape of the dose curve; as a rule, active = well fitted inhibition curve with a large enough effect; inconclusive = small, poorly fitted or top-dose-only effect, or another doubt; inactive = no such curve, though single readings can be large or run the other way.
# Experiment: Primary qHTS for delayed death inhibitors of the malarial parasite plastid, 96 hour incubation
# Details: P. falciparum luciferase reporter growth; series mostly up to 28.7 µM; activity change, negative = inhibition: at the top concentration
# From the text: The goal of this screen is to discover new antimalarial compounds that act by inhibiting the development of the apicoplast in the malarial parasite Plasmodium falciparum. The biochemical processes that make this organelle essential for erythrocytic stage parasites are not well understood. However, antibiotics such as azithromycin and tetracycline, which target the apicoplast translational machinery, have a potent antimalarial effect.
# We have developed a cell-based assay that measures parasite growth based on the expression of an integrated copy of a firefly luciferase reporter. To detect small molecules that cause this "delayed death" phenotype, erythrocytes infected with the luciferase-expressing parasites were incubated with compounds for either one or two generations, corresponding to 48 and 96 hours, respectively. Compounds that inhibit parasite growth in the second generation, but not the first, should be enriched in antimalarials that target the apicoplast. Growth inhibition is detected by a decrease in luciferase activity.
# Assay Provider: David Fidock and Eric Ekland, Columbia University
# Keywords: NIH Roadmap, MLPCN, MLI, MLSMR, qHTS, NCGC, qHTS, malaria, luciferase, viability
# Four microliters of infected erythrocytes (2% hematocrit, 0.05% parasitemia final concentration) in culture medium were dispensed and the plates incubated for 96 hours at 37 C in 5% CO2. Two microliters of luciferase detection reagent was added and luminescence was detected by a ViewLux (PerkinElmer) reader.
# % is scaled to controls: 0 for no effect and ±100 for the full control effect; potency is read from the fitted curve at half-maximal effect.
Compound,"activity change, negative = inhibition",Potency
NC(=O)CCN1CCN(S(=O)(=O)/C=C/c2ccccc2)CC1,12.9%,
COCCn1c(CN2CCC(Cc3ccccc3)CC2)nc2c1c(=O)n(C)c(=O)n2C,,5.22 µM (active)
CC(C)(c1ccccc1)c1ccc(OCCN)cc1,27.9%,
N#Cc1ccc(-c2nc3cc(C#N)c(C#N)cc3nc2-c2ccccc2)cc1C#N,,5.22 µM (active)
N#CC1(NC(=O)COC(=O)Cc2n[nH]c(=O)c3ccccc23)CCCCC1,24.1%,
Cc1ccc(C)c(NC(=O)C(OC(=O)c2ccc(C)s2)c2ccccc2)c1 (configuration not stated),,2.94 µM (active)
Cc1n[nH]c(=O)c2c(NC(=O)CSc3cc(Cl)ccc3Cl)oc(C)c12,11.3%,
COCc1c(C(=O)OCC(=O)Nc2ccc(OC(F)F)cc2)oc2ccccc12,-20.6%,
Cn1c(SCC(=O)Nc2ccc(N3CCOCC3)cc2)nnc1C(F)(F)F,-8.65%,
COc1ccc(NC(=S)N2CCC(NC(=O)c3cccc(F)c3)CC2)cc1,23.6%,
CC(C)(C)c1ccc(C(CC(=O)O)NS(=O)(=O)Cc2ccccc2)cc1 (configuration not stated),14.4%,
Cc1cc([N+](=O)[O-])c(-c2ccc(/C=N/n3cnnc3)o2)cc1Cl,7.67%,
CCCCC1(C(=O)OCC)NC(c2ccc(O)cc2)C2C(=O)N(c3ccccc3)C(=O)C21 (configuration not stated),34.6%,
Cc1ccc(-n2c(C)cc(/C=N/Nc3ccc([N+](=O)[O-])cn3)c2C)c(C)c1,,10.4 µM (active)
O=c1cc(N2CCN(Cc3ccccc3)CC2)c(-c2ccccc2)n[nH]1,6.44%,
CCOC(=O)c1c(C)[nH]c(C(=O)OCC(=O)N2CCCC2=O)c1C,7.24%,
COc1cc(-c2nnc(NC(=O)C3=COCCO3)o2)cc(OC)c1OC,-2.47%,
COc1cccc(N(CC(=O)N2CCc3ccccc3C2)S(C)(=O)=O)c1,-3.71%,
CCn1c(=N)c(C(=O)NCCCOC)cc2c(=O)n3cccc(C)c3nc21,0%,
Cc1ccc(S(=O)(=O)CC(=O)Nc2nnc(C)s2)cc1,-3.54%,
O=C(/C=C/c1ccc(OCc2c(F)cccc2Cl)cc1)N1CCOCC1,,10.4 µM (active)
C[C@@]12C(=O)N(c3cccc(Br)c3)C(=O)N1[C@H](c1ccc(Cl)cc1)[C@@H]1C(=O)N(C3CCCCC3)C(=O)[C@@H]12,,16.5 µM (active)
CCC(=O)c1ccc(OC(=O)/C=C/c2cc(OC)c(OC)c(OC)c2)cc1,24.6%,
CCOc1ccc(-c2nc(C)sc2CC(=O)O)cc1,-1.13%,
O=C(COc1ccccc1)Nc1cc2c3c(c1)CC(=O)N3CCC2,31%,
CC(C)=CCC/C(C)=C/C(=O)O,38.9%,

Compound,"activity change, negative = inhibition",Potency
COc1ccc(N=C(C)c2sc3ccccc3c2O)cc1,166%,
CC(C)(C)n1nnnc1C(c1ccccc1F)N1CCN(C(=O)c2ccco2)CC1 (configuration not stated),-20.3%,
O=S(=O)(c1ccc(SCc2ccc(Br)cc2)nc1)N1CCOCC1,-31.3%,
NC(=O)c1oc2ccccc2c1NC(=O)CS(=O)(=O)c1ccccc1,6.28%,
COc1ccc(S(=O)(=O)N(C)CC(=O)N2CCCC2)cc1,-10.3%,
Cn1c(CO)cnc1SCc1ccccc1,33.8%,
O=C(CCn1c(SCC(=O)c2ccccc2)nc2ccccc2c1=O)NCc1ccc(F)cc1,0%,
O=C(Nc1ccccc1-c1nnn(CC(=O)N2CCN(c3ccccc3)CC2)n1)c1cccs1,,9.28 µM (active)
CCCC(C(=O)OCCN(CC)CC)(c1ccccc1)c1ccccc1,,10.7 µM (active)
Cc1nc(SCC(=O)N2CC(=O)Nc3ccccc32)c2c(C)c(C)sc2n1,0%,
COc1ccc(-c2cn3cccnc3n2)cc1,-27.3% [at 5.75 µM],
CSc1ncc(Cl)c(C(=O)Nc2cc(C)ccc2C)n1,-13%,
CC(CCc1ccccc1)NC(=O)c1cnc(Cl)c(Cl)c1 (configuration not stated),-8.54%,
O=C(N[C@@H](Cc1ccccc1)C(=O)OCc1ccccc1)c1nc[nH]c1C(=O)N[C@@H](Cc1ccccc1)C(=O)OCc1ccccc1,-2.42%,
C#CCOCCOCCOCCNc1nc(N2CCN(C(=O)[C@H](CCCCN)n3cc([C@@H](N)C(C)CC)nn3)CC2)nc(N2CCN(C(=O)[C@H](Cc3ccc(O)cc3)n3cc([C@@H](N)C(C)CC)nn3)CC2)n1 (some centres not stated),-11.3%,
COc1cccc(Cn2cnc3c([N+](=O)[O-])c(C)c(C)cc32)c1,-13.7%,
COc1cc(S(=O)(=O)N2CCN=C2c2ccccc2)ccc1Cl,-2.8%,
O=C(NCc1cc(C(F)(F)F)cc(C(F)(F)F)c1)C1CC(c2cccc(F)c2)=NO1 (configuration not stated),-0.218%,
Cc1cccc(C(=O)NNC(=O)CSc2nnc(C(C)C)n2C)c1,19%,
COC(=O)c1ccc(COc2ccc(C#N)cc2)o1,-24.3%,
CC(OC(=O)c1ccccc1NCCO)C(=O)Nc1ccnn1C(C)C (configuration not stated),9.28%,
c1ccc(-c2cc(N3CCCCC3)c3ccccc3n2)cc1,,9.28 µM (active)
CC1CN(C(=S)Nc2ccccc2F)CC(C)O1 (configuration not stated),-42%,
Cc1nc(SCC(=O)NC2CCCCC2C)c(C#N)c(C)c1C (configuration not stated),-0.344%,
C/C(=N\NC(=O)c1cc(-c2ccc(O)cc2)nc2ccccc12)c1cccnc1,,9.28 µM (active)
Cc1ccc(S(=O)(=O)Nc2nc(N)n(-c3ccccc3)n2)cc1,-1.37%,
